# Assay results taken from publication PMC4336329 (PLoS ONE, 2015).
# About 14,000 (4.5%) of roughly 310,000 compounds showed an effect of 50% or more. The effect is printed as a negative number. The sample as a whole holds a higher share of strong results than the screen did.
# Molecular target: human ether-à-go-go-related gene (hERG) potassium channel (human, UniProt Q12809)
# Experiment: primary screen, population patch clamp on CHO cells stably expressing hERG; higher = less effect of the substance
# 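Further: peak tail current of the secondary pulse compared with the same well before compound.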
# Sequence of human ether-à-go-go-related gene (hERG) potassium channel (Q12809 whole entry, looked up): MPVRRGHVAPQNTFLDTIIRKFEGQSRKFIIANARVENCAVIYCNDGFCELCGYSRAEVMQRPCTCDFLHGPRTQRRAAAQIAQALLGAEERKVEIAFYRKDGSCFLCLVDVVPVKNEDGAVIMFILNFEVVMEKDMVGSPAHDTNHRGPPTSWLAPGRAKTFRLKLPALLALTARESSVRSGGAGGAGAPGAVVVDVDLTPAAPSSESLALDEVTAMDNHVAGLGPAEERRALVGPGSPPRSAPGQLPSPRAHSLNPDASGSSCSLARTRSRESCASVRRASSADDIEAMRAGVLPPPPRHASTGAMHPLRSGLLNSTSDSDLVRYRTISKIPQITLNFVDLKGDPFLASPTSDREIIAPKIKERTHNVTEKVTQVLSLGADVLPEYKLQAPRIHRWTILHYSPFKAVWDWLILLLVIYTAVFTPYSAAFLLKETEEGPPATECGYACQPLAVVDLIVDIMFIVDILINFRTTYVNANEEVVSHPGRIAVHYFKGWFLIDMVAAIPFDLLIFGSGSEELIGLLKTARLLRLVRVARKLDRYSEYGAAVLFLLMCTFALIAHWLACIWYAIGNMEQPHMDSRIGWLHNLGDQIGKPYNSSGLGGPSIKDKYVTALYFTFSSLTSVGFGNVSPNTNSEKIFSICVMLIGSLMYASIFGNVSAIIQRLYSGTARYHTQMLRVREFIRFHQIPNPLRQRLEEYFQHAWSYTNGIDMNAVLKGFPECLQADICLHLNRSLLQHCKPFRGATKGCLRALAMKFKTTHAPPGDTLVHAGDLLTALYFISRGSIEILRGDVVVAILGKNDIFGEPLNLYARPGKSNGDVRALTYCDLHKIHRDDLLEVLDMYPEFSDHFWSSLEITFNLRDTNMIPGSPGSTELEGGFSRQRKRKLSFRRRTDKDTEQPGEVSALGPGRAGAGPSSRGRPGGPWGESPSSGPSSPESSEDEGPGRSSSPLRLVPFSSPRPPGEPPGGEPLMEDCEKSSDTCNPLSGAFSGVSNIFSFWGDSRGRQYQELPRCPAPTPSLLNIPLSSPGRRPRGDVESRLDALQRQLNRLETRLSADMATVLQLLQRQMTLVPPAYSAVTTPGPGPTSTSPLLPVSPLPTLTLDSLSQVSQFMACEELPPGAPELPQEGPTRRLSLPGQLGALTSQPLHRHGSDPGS
row,Compound,"hERG current change (%, negative = inhibition) at 10uM [%]"
1,Cc1ccc(NC(=O)c2ccc(OC(F)F)cc2)cc1S(=O)(=O)N(C)C,-10.4
2,Cc1cnc(C(=O)N2CCCC(C(=O)c3ccc(C(C)(C)C)cc3)C2)cn1 (stereo not drawn),-20.7
3,CCc1nc(SCc2ccccc2C#N)n[nH]1,13.4
4,COc1ccc(C(=O)O)cc1S(=O)(=O)NC(C)C12CC3CC(CC(C3)C1)C2 (stereo not drawn),1.27
5,O=C(NCc1ccco1)/C(=C\c1ccco1)NC(=O)c1cccs1,-14.8
6,O=C(N/N=C/c1c(O)n(-c2ccccc2)c(=O)[nH]c1=O)c1ccncc1,16.2
7,C#CCOCCOCCOCCNc1nc(N2CCOCC2)nc(N2CCN(C(=O)[C@H](Cc3cc4ccccc4[nH]3)n3cc([C@@H](N)C(C)CC)nn3)CC2)n1.Cl (stereo partly drawn),9.81
8,CN1CCN(C2=Cc3ccc(Cl)cc3Sc3ccc(F)cc32)CC1.CS(=O)(=O)O.O,-14.8
9,COc1ccc(S(=O)(=O)N2CCC3(CC2)OCCN3S(=O)(=O)c2ccccc2)cc1OC,0.907
10,Cc1ccc(S(=O)(=O)N(C)C)cc1NC(=O)c1ccc(-n2cncn2)c([N+](=O)[O-])c1,-38.8
11,Cc1nc2c(cc1C(=O)N/N=C/c1ccc([N+](=O)[O-])cc1)c(=O)n(C)c(=O)n2C,-12
12,CSCCC(NS(=O)(=O)/C=C/c1ccccc1)C(=O)NCCc1ccc(S(N)(=O)=O)cc1 (stereo not drawn),7.59
13,CCOC(=O)C1CCN(C(=O)c2ccc(SC)cc2OC)CC1,-19.8
14,Cc1cnc(C(=O)NC2CC(C)(C)Cc3c2cnn3-c2cccc(F)c2)cn1 (stereo not drawn),-33.5
15,CCCN1CCN(CCCNC(=O)c2cc3c(=O)[nH]c4ccc(C)cc4c3s2)CC1,-29.5
16,COc1ccc(CN2CCc3c([nH]c4ccccc34)C2)c(OC)c1C,-62.4
17,O=C(O)c1cccnc1Cl,10.7
18,Cl.OCCNc1nc(NCc2ccccc2)c2ccccc2n1,-54.6
19,Cc1ccccc1-n1cnnc1SCC(=O)N1CCN(c2ccccc2)CC1,-57.7
20,COc1ccc(N2CCN(c3ncnc4sc(C(=O)NCC5CCCO5)c(C)c34)CC2)cc1 (stereo not drawn),-63.4
21,CCOc1ccc(C(=O)Nc2ccc(C(F)(F)F)n(C)c2=O)cc1,14.5
22,O=C(COC(=O)Cc1cn2ccsc2n1)NCc1ccc2c(c1)OCO2,-15.2
23,COc1ccc(OC)c(S(=O)(=O)N2CCN(Cc3ccccc3)CC2)c1,2.05
24,O=C(c1cccc(N2C(=O)C3CC=CCC3C2=O)c1)N1CCCCCC1 (stereo not drawn),-3.26

row,Compound,"hERG current change (%, negative = inhibition) at 10uM [%]"
1,Cc1cccc(CS(=O)(=O)c2ncc(CO)n2C)c1,16
2,CC(NC(=O)N(Cc1ccccc1)Cc1ccc2c(c1)OCO2)(C(F)(F)F)C(F)(F)F,7.8
3,COc1cc(C)cc(CN2CC=C(c3ccccc3)CC2)c1O,-51.4
4,COc1ccc(Cn2c(O)c(C=Nc3ccc(C)cc3)c3ccccc3c2=O)cc1,2.35
5,Cc1nc2ccccn2c1C(=O)NCc1cccnc1,-3.36
6,c1ccc2c(c1)OCCOCCOCCO2,10
7,CN1OC(COC(=O)c2ccc(Cl)cc2)CC1c1ccccc1 (stereo not drawn),-4.56
8,CCOc1ccc(OCC)c(S(=O)(=O)N2CCCCC2)c1,-12.2
9,COc1ccc(CCNC(=O)COc2ccc(-c3ccc(C)cc3)cc2)cc1OC,-9.64
10,COc1ccc(-n2c(O)c(C(C)=NCCc3c[nH]c4ccccc34)c(=O)[nH]c2=O)cc1,14.6
11,CCOCCCNC(=O)/C(C#N)=C/c1ccccc1F,23.5
12,COc1cccc(N2CCN(c3nc(-c4ccccc4C)cc(=O)[nH]3)CC2)c1,3.88
13,Cc1cc(C)nc(N2CCC(C(=O)Nc3ccc4c(c3)OCO4)CC2)n1,-5.31
14,COc1ccc(-c2noc(CN3CCCCC3)n2)cc1OC,-1.49
15,COCCN=C1N[C@@H](c2ccc(Br)cc2)C(C(=O)OC)=C(C)N1Cc1ccccc1,-55.3
16,CN1CCN(/N=C/c2c(O)n(CCC3=CCCCC3)c(=S)[nH]c2=O)CC1,-64.9
17,CCOCCCn1c(=NC(=O)c2ccco2)c(C(=O)OCC)cc2c(=O)n3cccc(C)c3nc21,-74
18,Cl.c1ccc(CCNCc2ccccc2)cc1,-9.4
19,Cc1ccc(N/C=C(\C#N)S(=O)(=O)c2ccccc2)cc1,14.3
20,CC1CCN(c2ccc3nnc(CCC(=O)N4CCCCC4)n3n2)CC1,-3.14
21,Cc1cnc([N+](=O)[O-])n1CCOC(=O)c1cccc(F)c1,-3.45
22,Cc1cccc(CCNC(=O)CCS(=O)(=O)c2cc3c(cc2Cl)NC(=O)CO3)c1,3.71
23,CCOC(=O)c1c(NC(=O)CSc2nnc(-c3ccccc3C)n2C)sc(C(C)=O)c1C,-63
24,CC(C)NCCOCCSc1ccc(Cl)cc1.O=C(O)C(=O)O,-30.2
